Compound activity as filed in PubChem.
p53ts 32C kill – cytotoxicity in p53ts cells at permissive temperature | Potency, µM (series often up to 46.1 µM), inactives show top-dose activity change, negative = cytotoxicity, actives largely listed as cytotoxic | 0.93% of 130,000 active | H1299-p53A138V at 32C, ATP luminescence viability, 24 h;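 further: 0% = DMSO and -100% = full killing by reference compound; nearly all actives have a fitted effect of over 55% in size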
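Viability by ATPlite luminescence after 24 h compound treatment (up to 46 uM) at the permissive 32C. Cells are H1299 carrying p53 A138V. Scale runs from DMSO basal to 100 uM tamoxifen as full kill; AC50 from Hill fits.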
p53ts 39C kill – cytotoxicity in p53ts cells at nonpermissive temperature; Potency, µM (doses to about 46.1 µM), inactives show at the highest dose activity change, negative = cell killing, most hits filed as cytotoxic; H1299-p53A138V viability at 39C, ATP luminescence, 24 h; AID 902; 1.5% of 130,000 active; further: on the % scale 0 is the no-effect control and ±100 the full control effect; nearly all actives have a fitted effect of over 55% in size
Imprint erasure – induces erasure of genomic imprints in mouse ES cells; mouse ES Peg3-LacZ reporter, beta-gal luminescence, 40 h; Potency, µM (doses to about 60.7 µM), for the others: top-dose activity change, positive = activation, hits mostly activators; 0.02% of 110,000 active; AID 1948
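Gelatin-coated wells received 300 freshly trypsinized female ES cells with a Peg3LacZ-Neo reporter on the maternal allele, then incubated 40 hours at 37C. BetaGlo was added for 5 minutes at room temperature before a single luminescence read.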
IkB sig inh – inhibitors of IkB signaling in ABC-DLBCL cells. ABC-DLBCL IkBa-CBG/CBR dual luciferase ratio, 4 h; response scale: scaled: untreated 0%, proteasome inhibitor 100%. Potency, µM (highest dose often 57.1 µM), without a hit: at the highest dose IkBa stabilization activation. 0.04% of 110,000 active; active means well fitted curve in the direction sought with a large enough effect in the signal ratio, not every such curve was filed as active; inconclusive means small, poorly fitted or top-dose-only effect, or a change in a side signal; the % refers to the signal ratio;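 further: the direction sought is a rising ratio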
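In this assay, an IκBα–CBG68 fusion accumulates when IKK-driven degradation is blocked; native CBR normalizes for cell number. OCI-Ly3 cells were treated 4 h with compound and doxycycline, then green and red light read after Chroma-Glo addition.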
Numbers without * were called inactive; ? = inconclusive; . = no result shown; ! = not confirmed by another sample; [ ] = dose if it differs, or a comment. Sampled rows, rich in hits. Any-hit rate of the full collection: about 1.8%. Unless noted, the call rests on the fitted dose curve; in most records, active means well fitted curve in the direction sought with a large enough effect; inconclusive means small, poorly fitted or top-dose-only effect, or another doubt; inactive means no such curve, though single readings can be large; an effect the other way counts as inactive or inconclusive. Potency means the concentration at half of the fitted maximal effect.

SMILES	p53ts 32C kill	p53ts 39C kill	Imprint erasure	IkB sig inh
Oc1cccc(-c2nc3ccccc3s2)c1	7.9µM*	10µM*	-83%	6%
CCSc1nnc(NC(=O)c2ccccn2)s1	10µM*	10µM*	-85%	?
CCCS(=O)(=O)c1ncc(Cl)c(C(=O)N2CCN(c3ccc(OC)cc3)CC2)n1	?	13µM*	-37%[10.9 µM]	?
CCCN1CCN(CCCNC(=O)c2c(C)nn(-c3ccc(F)cc3)c2-n2cccc2)CC1	0%	4%	-4%[10.9 µM]	?
CCCOC(=O)CCn1c(=S)oc2ccccc21	2%	-17%	-4%	0%
CCOC(=O)c1ccc2nc(NC(=O)c3ccco3)sc2c1	?	?	-85%	?
Oc1c(CN2CCN(c3ccccn3)CC2)cc(Cl)c2cccnc12	3%	-24%	-25%	?
COc1ccc(C(=O)/C=C/c2cn(CC(O)CN3CCCCCC3)c3ccccc23)cc1OC (configuration not stated)	-16%	13µM*	-5%[10.9 µM]	?
Cc1ccc(NC(=O)Cn2c(=O)n(CCCCC(=O)NCCc3ccccc3)c(=O)c3ccccc32)cc1	13%	1%	-7%[10.9 µM]	-2%
Cc1nnc2ccc(N3CCN(C(=O)c4ccccc4)CC3)nn12	0%	4%	-11%	3%
COc1ccc2[nH]cc(C(=O)CN3CCCCC3)c2c1	-6%	0%	-17%	2%
COC(=O)[C@@]1(Cc2ccccc2)[C@H]2c3cc(C(=O)N(C)C)n(Cc4ccc(O)c(OC)c4)c3C[C@H]2CN1C(=O)c1ccccc1	20%	-4%	-5%	.
c1ccc(Nc2nc(-c3cccs3)cs2)nc1	13µM*	?	-88%	?
COc1ccccc1C1Nc2c(sc3nc(C)cc(C)c23)C(=O)N1c1ccccc1 (configuration not stated)	?	13µM*	-7%[10.9 µM]	?
COc1ccc(Cl)cc1NC(=O)CCCS(=O)(=O)c1nc(-c2ccc(OC)c(OC)c2)cc(C(F)(F)F)n1	?	3.2µM*	-30%[10.9 µM]	?
CCOC(=O)c1cnc2c(-c3ccccc3)cnn2c1N	10µM*	7.9µM*	-51%	?
COc1ccccc1N1CCN(Cc2cc(Br)c(O)c3ncccc23)CC1	-18%	16µM*	-25%	?
Nc1ccc2nc(-c3ccc(Cl)cc3)[nH]c2c1	13µM*	10µM*	-79%	?
O=C(c1cc(-c2ccc(Cl)cc2Cl)on1)N1CCOCC1	3.2µM*	10µM*	-63%	3%
Cc1cccc(Nc2nc(-c3cccs3)cs2)n1	?	-20%	.	.
CCOC(=O)c1ccc(OCC(=O)c2ccc(O)cc2O)cc1	13µM*	13µM*	-58%	0%
COC(=O)c1ccc(NC(=O)c2cccc(OC)c2)cc1	13µM*	?	-86%	?
NC(=O)Nc1nc2ccccc2[nH]1	10%[1.84 µM]	6%	4%	-1%
COc1ccccc1-c1nc(-c2ccccn2)no1	4µM*	5µM*	-94%	?
CCCN(CCC)CC(O)Cn1cc(/C=C/C(=O)c2ccc(Br)cc2)c2ccccc21 (configuration not stated)	-21%	7.9µM*	-6%[10.9 µM]	?
SMILES	p53ts 32C kill	p53ts 39C kill	Imprint erasure	IkB sig inh
Cn1c(/C(C#N)=C/c2ccccc2Br)nc2ccccc21	10µM*	?	-14%[10.9 µM]	?
Fc1ccc(-c2cc3nc4c(c(N5CCOCC5)n3n2)CCCC4)cc1	-19%	-13%	-8%	4%
COc1ccc(C(=O)Nc2ccc3c(c2)OCCO3)cc1	6.3µM*	7.1µM*	.	.
CCc1ccc2oc(-c3cc(NC(=O)c4cccs4)ccc3Cl)nc2c1	-20%	1%	-16%[10.9 µM]	?
OCCN1CCN(CCCN2c3ccccc3Sc3ccc(Cl)cc32)CC1	16µM*!	10µM*!	-21%	4%[25.6 µM]
Cc1c(C)c(C)c(CC2(C)CSC2)c(CC2(C)CSC2)c1C	3%[9.22 µM]	1%[9.22 µM]	-3%[10.9 µM]	1%[11.4 µM]
Cc1ccc2nc(/C(C#N)=C/c3cccc(Br)c3)[nH]c2c1	?	-25%	-13%[10.9 µM]	-2%
CCOC(=O)Cc1ccc(NC(=O)N2CC(C)Oc3ccc(Cl)cc32)cc1 (configuration not stated)	-1%	-21%	-3%[10.9 µM]	-1%
Cc1ccc(Cn2c(SCC(=O)NCc3ccccc3Cl)nc3ccsc3c2=O)cc1	7%	10µM*	16%[10.9 µM]	0%
Cc1nc2cc(NC(=O)Nc3nccs3)ccc2n1C	7.9µM*	7.9µM*	-75%	1%
CCC(NC(=O)c1ccccc1NC(=O)c1ccccc1)C(=O)O (configuration not stated)	0%	-8%	-30%	?
COc1ccc(C(=O)NCCCn2ccnc2)cc1	5%	0%	-5%	0%
CC(=O)Nc1nonc1NC(C)=O	-2%	-5%	-1%	1%
CCc1nc(-c2cc(S(=O)(=O)N3CCN(c4ccccc4F)CC3)ccc2OC)no1	-4%	-3%	-4%[10.9 µM]	1%
O=C(CSc1nc2ccsc2c(=O)n1Cc1ccccc1Cl)NCc1ccc(Cl)cc1	1%	-5%	10%[10.9 µM]	-1%
Cc1ccc2c(c1)c1c3n2CCN[C@H]3CCC1	-1%	?	4%	0%
CCn1c(NC(C)=O)nc2ccccc21	6%	26%	.	.
Cc1cc(OCCCSc2nc(-c3ccc(C(C)(C)C)cc3)nc3cc(=O)[nH]n23)ccc1Cl	30%	16µM*	-10%[10.9 µM]	4%
COc1cccc(C(=O)Nc2ccc(C(=O)O)cc2)c1	10%	-1%	-90%	11%
O=C(Nc1nnc(SCC(=O)N2CCCc3ccccc32)s1)c1ccc2ccccc2c1	.	3.2µM*	.	.
COc1ccc(C(=O)NCC(c2cccnc2)N2CCN(c3ccccc3)CC2)cc1OC (configuration not stated)	10µM*	?	-91%	2%
CCCN(C(=O)c1cc2c(s1)-c1ccccc1OC2)c1ccccc1F	17%	-11%	-19%[10.9 µM]	?
COC(=O)c1cccnc1-n1c(=O)c2cccnc2n(CC(=O)Nc2ccc(C)cc2C)c1=O	3%	7%	-8%[10.9 µM]	2%
C=CCn1c(SCC(=O)NCC2CCCO2)nc2scc(-c3ccco3)c2c1=O (configuration not stated)	13%	-5%	-11%	2%
O=C1c2sc3nc4ccccc4n3c2C(=O)N1c1ccccc1Cl	-2%	-12%	-12%	?
SMILES	p53ts 32C kill	p53ts 39C kill	Imprint erasure	IkB sig inh
Cc1nc2cc(NC(=O)NCc3ccco3)ccc2n1C	-7%	-3%	-26%	8%
CCOC(=O)c1ccc(NC(=O)c2cc(=O)c3ccc(C)c(C)c3o2)cc1	?	20µM*	-12%[10.9 µM]	-2%
Cn1c(=O)c2c(nc(NCc3ccccc3)n2Cc2ccccc2)n(C)c1=O	-13%	-4%	-21%[10.9 µM]	6%
O=C1OC2(CCCCC2)OC(=O)C1=CNc1ccc2c(c1)OCO2	3%	1%	-2%	2%
CCOC(=O)c1c(-c2ccc(C)cc2)csc1NC(=O)c1cc(=O)c2cc(C)ccc2o1	7%	7%	-5%[10.9 µM]	-1%
COc1cc(NC(=O)c2ccccc2)cc(OC)c1	-3%	-8%	-30%	4%
CCOc1cccc(CC(=O)NCc2ccc3c(c2)CCN3C(=O)c2ccc(F)cc2)c1OCC	11%	-12%	-11%[10.9 µM]	-1%
